# About 79,000 compounds went through this panel and 15% of them were active in at least one assay; those are over-represented in the sample as a whole. A number with no mark means an inactive call. Active and inactive are the calls of the source. Cut-off read from the data, not from the text of the source: active = growth inhibition above about 70%; inactive = the rest.
# Columns and labels:
# [1] = NCI Yeast Anticancer Drug Screen. Data for the rad50 strain (AID 155);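 note: 0% = growth of vehicle-only cultures of the same strain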; settings: S. cerevisiae rad50 strain growth inhibition, hits give high values
# Method in brief: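 Compounds were tested on a yeast strain with an engineered DNA damage repair alteration; the reported value is growth inhibition normalised to vehicle treatment.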
# [2] = NCI Yeast Anticancer Drug Screen. Data for the mec2-1 strain (AID 157); settings: S. cerevisiae mec2-1 strain, hits give high values
# Method in brief: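 Each compound was tested on mec2-1 yeast, a strain altered in DNA damage repair or cell cycle control. Growth inhibition is reported relative to vehicle.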
# [3] = NCI Yeast Anticancer Drug Screen. Data for the sgs1 mgt1 strain (AID 161);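 note: 0% = growth of cultures given vehicle only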; settings: S. cerevisiae sgs1 mgt1 strain, hits give high values
# Method in brief: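 Test agents were incubated with a DNA-repair-mutant yeast strain. Growth was then read and compared against vehicle-treated controls.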
# [4] = NCI Yeast Anticancer Drug Screen. Data for the cln2 rad14 strain (AID 165);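 note: 0% = growth equal to vehicle treated cultures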; settings: S. cerevisiae cln2 rad14 strain, hits give high values
# Method in brief: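 Test compounds were added to cln2 rad14 yeast cultures; inhibition of growth was then determined by comparison with vehicle treatment.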
# [5] = NCI Yeast Anticancer Drug Screen. Data for the bub3 strain (AID 167); settings: S. cerevisiae bub3 mutant strain, hits give high values
# Method in brief: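 Growth of a checkpoint-deficient yeast mutant is measured after compound exposure. Values represent inhibition relative to vehicle.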
# [6] = NCI Yeast Anticancer Drug Screen. Data for the mlh1 rad18 strain (AID 175); settings: S. cerevisiae mlh1 rad18 strain growth inhibition, hits give high values
# Method in brief: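 Inhibition values reflect reduced growth of mutant yeast versus vehicle-treated controls following compound exposure; the mutations affect DNA damage repair.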
# [7] = at 5.0 µM (retest, dose inferred, filed as 0.5)
# [8] = at 50.0 µM (retest, dose inferred, filed as 5.0)
Structure (SMILES),"growth inhibition [1, 7] [%]","growth inhibition [1, 8]",growth inhibition ([1]; at 50.0 µM),"growth inhibition [2, 7]","growth inhibition [2, 8]",growth inhibition ([2]; at 50.0 µM),"growth inhibition [3, 7] [%]","growth inhibition [3, 8]",growth inhibition ([3]; at 50.0 µM),"growth inhibition [4, 7] [%]","growth inhibition [4, 8]",growth inhibition ([4]; at 50.0 µM),"growth inhibition [5, 7]","growth inhibition [5, 8]",growth inhibition ([5]; at 50.0 µM),"growth inhibition [6, 7]","growth inhibition [6, 8]",growth inhibition ([6]; at 50.0 µM)
CC(C)(C)[Si](C)(C)O/N=C\c1cccc(O[Si](C)(C)C(C)(C)C)c1,-3,97% (active),48%,-6%,95% (active),12.3%,0,99% (active),78.5% (active),-13,97% (active),54.8%,3%,94% (active),36%,-3%,98% (active),76.8% (active)
Cc1ccc(S(=O)(=O)OCC2OC(c3ccccc3)OC3C(CO)OC(c4ccccc4)OC23)cc1 (stereo not given),-1,-6%,16.7%,0%,-5%,50.5%,-3,-6%,11.3%,4,-10%,16.2%,0%,-5%,-0.65%,0%,-6%,60.5%
N#CC(=C1C=CC(=NOC(=O)Nc2ccccc2)C=C1)c1ccccc1,18,98% (active),99% (active),4%,99% (active),99.4% (active),11,99% (active),99.5% (active),1,99% (active),88.3% (active),-5%,98% (active),99.2% (active),5%,98% (active),99.2% (active)
CCCCN(CCCC)CC(O)c1cc(-c2ccc(Cl)cc2)nc2c(-c3ccccc3)cccc12 (stereo not given),-1,30%,52.8%,-5%,13%,36.3%,0,54%,80.8% (active),-7,22%,13.8%,-4%,24%,8.15%,0%,39%,66.7%
COCCNC(=O)C1C(=O)N(CCOC)C(=O)/C1=N/N (stereo not given),1,-1%,-33.3%,1%,5%,0.6%,8,-1%,13.6%,-2,6%,35%,0%,20%,-0.25%,-3%,-2%,5.5%
O=P1(N2CCCCC2)N(Cc2ccc(Cl)cc2)CCCN1Cc1ccc(Cl)cc1,59,96% (active),82% (active),65%,97% (active),51.5%,11,97% (active),29.1%,31,96% (active),63.2%,49%,96% (active),6.75%,69%,90% (active),76.8% (active)
CC(C)N(C(=O)CC1(O)CCCCC1)C(C)C,2,-14%,-0.25%,-5%,1%,-11.9%,1,-11%,-14.6%,-6,4%,73.8% (active),-1%,6%,-9.25%,0%,-9%,1.85%
COc1cc(-c2ccc(-[n+]3nc(Cc4ccc5c(c4)OCO5)nn3-c3ccccc3)c(OC)c2)ccc1-[n+]1nc(Cc2ccc3c(c2)OCO3)nn1-c1ccccc1,4,41%,68.8%,1%,46%,91.9% (active),1,49%,92.6% (active),2,22%,37.1%,-1%,60%,83.4% (active),2%,79% (active),91.4% (active)
CN(/N=C/c1ccc([N+](=O)[O-])o1)C(N)=O,10,44%,80% (active),4%,18%,49.5%,10,57%,87.3% (active),3,17%,49.5%,6%,28%,46.3%,22%,58%,89.4% (active)
Nc1ccc(/C=C2/c3ccccc3-c3nc4ccccc4cc32)cc1,3,87% (active),78.9% (active),0%,63%,15.6%,-4,77% (active),59.9%,-4,33%,5%,-1%,57%,6.8%,1%,85% (active),52.1%
Cc1ccc(SCc2ccc(Cl)cc2Cl)nn1,-1,64%,96.8% (active),-16%,85% (active),94% (active),-4,85% (active),82.8% (active),0,20%,25.9%,12%,61%,93.8% (active),-3%,78% (active),94% (active)
COc1ccc(C2C3C(=O)OCCOC(=O)C3C2c2ccc(OC)c(OC)c2)cc1OC (stereo not given),1,49%,12.5%,13%,51%,17.2%,4,49%,14.2%,21,59%,7.7%,15%,62%,18.9%,15%,67%,37.5%
CC(C)(C)N1C(=O)C(Cl)(C#N)C1c1ccccc1 (stereo not given),7,25%,43.5%,-4%,8%,26.6%,-3,27%,73.5% (active),9,11%,19.9%,-1%,0%,-6.3%,-11%,26%,72.5% (active)
COC1/C=C\C=C(/C)C(=O)Nc2cc3nc4cc(Br)ccc4oc-3c(c2=O)CC(C)CC(OC)C(O)C(C)/C=C(\C)C1OC(N)=O (stereo not given),54,95% (active),90.2% (active),81% (active),96% (active),92% (active),46,94% (active),89.9% (active),50,96% (active),83.2% (active),79% (active),96% (active),91.8% (active),81% (active),95% (active),89.4% (active)
Oc1cc(-[n+]2ccc3ccccc3c2)c(O)c2ccccc12,10,70% (active),44.2%,-1%,27%,39.2%,11,45%,15.6%,-4,-10%,-20.8%,24%,72% (active),64.5%,16%,46%,54.1%
CC(CC=NCCN=CCC(C)CC(C)(C)C)CC(C)(C)C (stereo not given),16,-2%,97.9% (active),-3%,3%,68.3%,5,45%,91.3% (active),0,10%,30.1%,-6%,3%,96.3% (active),1%,20%,98.4% (active)
Oc1c(Cl)cc(Cl)cc1C=NCCSc1ccc(Cl)cc1,33,99% (active),92.2% (active),30%,99% (active),93.8% (active),27,99% (active),94.8% (active),23,99% (active),93.2% (active),45%,99% (active),93.9% (active),49%,99% (active),92.7% (active)
O=[N+]([O-])/C=C/c1cc2ccccc2[nH]1,6,99% (active),99.5% (active),-6%,100% (active),99.5% (active),9,99% (active),99.4% (active),11,99% (active),96.5% (active),-8%,100% (active),99.5% (active),16%,99% (active),99.2% (active)
C/C(=N\NC(=S)NCCCNC(=S)N/N=C(\C)c1ccccn1)c1ccccn1,8,66%,82.5% (active),9%,75% (active),82.4% (active),10,77% (active),86.2% (active),18,78% (active),83.3% (active),0%,60%,83.1% (active),17%,85% (active),88.9% (active)
O=C(CN1CCCC1)Nc1nc(-c2ccc(Cl)cc2)cs1,55,69%,50.5%,37%,53%,35.7%,54,87% (active),67.5%,39,57%,48.3%,45%,88% (active),67.6%,65%,82% (active),64.2%
